This is an account of results in PubChem BioAssay AID588795 (National Center for Advancing Translational Sciences (NCATS), 2011).

About 1,400 (0.36%) of roughly 390,000 compounds were called active. Roughly 2% stayed inconclusive and do not appear here. The call rests on the fitted dose curve; in most records, active means well fitted inhibition curve with a large enough effect; inconclusive means small, poorly fitted or top-dose-only effect; inactive means no such curve, though single readings can be large or run the other way. Shown is part of a subset that was picked to be rich in actives.
On the % scale 0 is the no-effect control and ±100 the full control effect; potency means the concentration at half of the fitted maximal effect.

Flap endonuclease 1 (Homo sapiens), sequence (P39748 whole entry, looked up, the tested form may be a part): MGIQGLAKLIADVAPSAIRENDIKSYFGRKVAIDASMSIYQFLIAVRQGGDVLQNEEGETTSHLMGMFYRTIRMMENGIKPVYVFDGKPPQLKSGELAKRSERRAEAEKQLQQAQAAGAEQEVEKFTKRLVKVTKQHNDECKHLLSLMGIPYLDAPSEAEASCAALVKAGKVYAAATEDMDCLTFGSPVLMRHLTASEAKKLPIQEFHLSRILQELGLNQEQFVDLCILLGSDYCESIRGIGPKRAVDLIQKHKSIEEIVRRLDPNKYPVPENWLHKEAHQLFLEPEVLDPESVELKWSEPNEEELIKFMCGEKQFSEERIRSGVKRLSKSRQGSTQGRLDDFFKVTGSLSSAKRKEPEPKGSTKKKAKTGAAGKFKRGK

The assay has as its target Flap endonuclease 1 (Homo sapiens) (UniProt P39748). Description: qHTS Assay for the Inhibitors of Human Flap endonuclease 1 (FEN1). Further: nearly all actives have a fitted effect of over 65% in size. Conditions: Recombinant FEN1 flap cleavage, fluorescence, 15 min; series mostly up to 114 µM; activity change, negative = inhibition: at the top concentration. The text has this: The major human flap endonuclease FEN1 is an efficient structure-specific enzyme that recognizes and cleaves a 5'-unannealed DNA flap. It belongs to the RAD2 family nucleases, which are involved in DNA metabolism and are highly conserved in prokaryotes and eukaryotes. FEN1 is a key enzyme in DNA replication, repair and maintenance of genomic stability. 5'-flap removal by FEN1 is critical for Okazaki fragment processing during lagging strand DNA synthesis, long-patch base excision repair (LP BER), and regulating or facilitating recombination events. […] Deletion of the yeast FEN1 gene, i.e. rad27, results in an increased frequency of short DNA (3-32 bp) repeats, micro- and mini-satellite formation, trinucleotide repeat expansion, spontaneous recombination events, and a severe growth defect in association with cell cycle arrest in late S/G2 phase. […] Cells from fen1-/- blastocysts show increased apoptotic cell death after ionizing radiation treatment, and chicken cells lacking the fen1 gene are hypersensitive to DNA alkylating agents, e.g. methylmethane sulfonate (MMS) and N-methyl-N'-nitro-N-nitrosoguanidine (MNNG), as well as hydrogen peroxide.
NIH Chemical Genomics Center [NCGC]
NIH Molecular Libraries Probe Centers Network [MLPCN]
Assay Submitter (PI): David Wilson, National Institute of Aging
Three uL of reagents (buffer in column 3 and 4 as negative control and 10 nM FEN1 in columns 1, 2, and 5-48) were dispensed into 1,536-well black solid-bottomed plate. Compounds (23 nL) were transferred via Kalypsys pin tool equipped with 1536-pin array (10 nL slotted pins, V&P Scientific, San Diego, CA). The plates were then incubated for 15 min at room temperature, and 1 uL substrate (50 nM final concentration) were added to start the reaction read twice at 0 min read and 15 min on ViewLux reader. Throughout the screen, reagent bottle and all liquid lines were chilled and made light-tight to minimize reagent degradation. All screening operations were performed on a fully integrated robotic system (Kalypsys, San Diego, CA) containing one RX-130 and two RX-90 anthropomorphic robotic arms (Staubli, Duncan, SC). Library plates were screened starting from the lowest and proceeding to the highest concentration, and a "double-dipping" step of the highest concentration was required to access higher concentrations of compounds. Vehicle-only plates, with DMSO being pin-transferred to the entire column 5-48 compound area, were inserted uniformly at the beginning and the end of each library in order to monitor for and record any shifts in the background, which can be affected by reagent dispensers or loss in enzyme activity overtime. Screening data was corrected, normalized, and concentration-effect relationships were derived by using publicly-available curve fitting algorithms developed in-house (http://ncgc.nih.gov/pub/openhts). A four parameter Hill equation was fitted to the concentration-response data by minimizing the residual error between the modeled and observed responses.
For the compound `CCOC(=O)COc1cc(OCC(=O)OCC)c2c(=O)cc(-c3ccccc3)oc2c1`, the “activity change, negative = inhibition” value was 5.91% (inactive).

For `NC(=O)Nc1ccc(/C=C/c2ccnc3ccccc23)cc1`, the “activity change, negative = inhibition” value was 2.76% (inactive). For `CCOc1cccc(/C=N/N2C(=O)CSC2=S)c1O`, the “activity change, negative = inhibition” value was 1.58% (inactive). For the compound `Cc1cc(C)c2nc3nc(C)cc(C)c3c(N)c2c1`, the Potency is 39.8 µM (active). `Clc1cccc[n+]1CCCC[n+]1ccccc1Cl`: the Potency was 79.4 µM (active). In the case of `COc1cc2nc(Cl)nc(NC3CC3)c2cc1OC`, the “activity change, negative = inhibition” value was -7% (inactive).

For `COc1cc2nc(N3CCCN(C)CC3)nc(NC(C)C)c2cc1OC`, the “activity change, negative = inhibition” value is -7.37% (inactive). With `Cc1ccc(C)c(Nc2nnc(-c3ccc(C)c(S(=O)(=O)N4CCCCC4)c3)c3ccccc23)c1`, the Potency is 89.1 µM (active). Turning to `NS(=O)(=O)c1ccc(NC(=O)CSc2nnc3c(n2)[nH]c2ccccc23)cc1`, the “activity change, negative = inhibition” value is 11.1% (inactive).

Take `CCOc1n[nH]c(-c2ccccc2)n1`: the “activity change, negative = inhibition” value is -2.51% (inactive). Same read-out and setting: the value for `Cc1sc2nc(CSCC(=O)NC3CCCCC3)[nH]c(=O)c2c1C` was -2.42% (inactive); that for `O=C(NCc1ccccc1)C(=O)NCC(c1ccco1)S(=O)(=O)c1ccc(Cl)cc1` (stereo unspecified) was 15.8% (inactive); that for `CCC1(C)Cc2c(sc3[nH]c(=S)n(Cc4ccccc4)c(=O)c23)CO1` (stereo unspecified) was -2.77% (inactive). Turning to `C=CCn1c(=S)[nH]c2scc(-c3ccco3)c2c1=O`, the Potency is 39.8 µM (active).

Take `CCN(CC)c1nc(C#N)nc(OC)n1`: the “activity change, negative = inhibition” value is 11.1% (inactive). Same read-out and setting: the value for `COc1ccc(NC(=O)CN2C(=O)C(c3ccccc3)=NC23CCCCCC3)cc1OC` was -12.5% (inactive). On to `CCN1/C(=C/c2ccc3ccc(C)cc3[n+]2CC)Sc2ccccc21`, for which the Potency was 50.1 µM (active). Same read-out and setting: the value for `COc1ccc2c(c1)c(=Cc1ccc(N(C)C)cc1)c1cc(-c3ccccc3)[n+](C)n12` was 4.47 µM (active).

With `O=[N+]([O-])c1c(NCCO)cc(Sc2nc3ccccc3s2)c2nonc12`, the Potency was 44.7 µM (active). With `CC(C)(C)n1ncc2c(=O)n(Cc3c(Cl)cccc3Br)cnc21`, the “activity change, negative = inhibition” value is -20% (inactive). Still for that read-out and setting: the value for `Cc1ccc2ccc3c(c2n1)NS(=O)(=O)c1ccccc1-3` was 13.3% (inactive). As to `Brc1nc2ncnc(NCc3ccco3)c2[nH]1`, the “activity change, negative = inhibition” value is -16.5% (inactive). Consider `C[C@@H]1CC[C@@]2(OC1)O[C@H]1C[C@H]3[C@@H]4CC=C5C[C@@H](O)[C@H](O)C[C@]5(C)C4CC[C@]3(C)[C@H]1[C@@H]2C` (stereo partly specified), for which the “activity change, negative = inhibition” value was 13.5% (inactive). Still for that read-out and setting: with `C[C@]12CC[C@H](O)CC1=CCC1C2CC[C@@]2(C)C1CC[C@@H]2NC(=O)CCC(=O)O` (stereo partly specified) the figure was 2.34% (inactive); with `CC1(C)CC(=O)c2cc(C(=O)NCc3ccccc3)c(=O)[nH]c2C1`, 11.9% (inactive); with `CC1(C)Cc2ccccc2-c2c[nH]c(=O)n21`, 1.92% (inactive). The same measure, in the same setting: with `CC1(OC(=O)CCc2ccccc2)C(=O)C=C2C=C(c3ccc(C#N)cc3)N(CCc3ccccn3)C=C2C1=O` (stereo unspecified) the figure was 6.95% (inactive); with `O=C1C[C@H]2C=CCc3cccc(c32)CN1Cc1ccccc1`, -2.58% (inactive).

Regarding `CC(=O)OC1CCC2(C)C(=CCC3C4CC(=O)N(O)C(=O)C4(C)CCC32)C1` (stereo unspecified), the Potency is 3.16 µM (active). For the compound `CCC(C)N(c1ccc(/C=C/c2ccnc3ccccc23)cc1)C(C)CC` (stereo unspecified), the “activity change, negative = inhibition” value was -22.3% (inactive). On the same count and under the same terms, the value for `CC1(C)C=Cc2c(ccc(C(=O)/C=C/c3ccccc3)c2O)O1` was -7.78% (inactive). Same read-out and setting: with `COc1ccc(OC)c(NC(=O)Cc2cccs2)c1` the figure was -1.63% (inactive); with `O=C(Nc1ccc(N2CCOCC2)cc1)c1ccc(-c2ccccc2[N+](=O)[O-])o1`, -16% (inactive). Consider `COc1ccccc1NC(=O)CSc1oc(-c2ccco2)nc1S(=O)(=O)c1ccc(Br)cc1`, for which the “activity change, negative = inhibition” value is -7.55% (inactive). `CC1CCCN(C(=O)c2cc(-c3ccco3)nc3ccccc23)C1` (stereo unspecified): the “activity change, negative = inhibition” value was 3.33% (inactive). As for `COc1nc(N=C(N)N)nc2c(C)cccc12`, the Potency was 39.8 µM (active). On to `COc1cccc2sc3cc(NCC[C@@H]4CCCN4C)ccc3c(=O)c12`, for which the Potency was 50.1 µM (active). For `O=[N+]([O-])c1ccc(/C=C/c2ccc3cccnc3c2)cc1`, the “activity change, negative = inhibition” value was -2.17% (inactive). Still for that read-out and setting: the value for `COc1cc(C(=O)Nc2ccc(-n3c(C)nc4ccccc4c3=O)cc2)cc(OC)c1OC` was -0.707% (inactive). On the same count and under the same terms, with `CN(CCC#N)c1ccc(C=O)cc1` the figure was 19.2% (inactive). `O=C1CC(c2ccccc2)CC2=C1C(c1ccco1)n1nc(C(F)(F)F)nc1N2` (stereo unspecified): the “activity change, negative = inhibition” value was -5.72% (inactive). `SCc1nc2ccc(Cl)cc2[nH]1`: the “activity change, negative = inhibition” value is 3.96% (inactive).

Turning to `CN(C)Cc1cn(-c2ccccc2)nc1-c1ccccc1`, the “activity change, negative = inhibition” value was -15.4% (inactive). The same measure, in the same setting: with `C=CCNC(=O)c1ccc2nc(-c3ccco3)c(-c3ccco3)nc2c1` the figure was -23.2% (inactive); with `O=C(Nc1ccccc1C(F)(F)F)c1nc(S(=O)(=O)Cc2ccccc2F)ncc1Cl`, -25% (inactive).

For the compound `CC1=NN(c2ccc(Cl)c(C(=O)O)c2)C(=O)/C1=C/c1ccc(-c2ccccc2[N+](=O)[O-])o1`, the Potency was 28.2 µM (active). As for `CO[C@H]1O[C@@H]2O[C@@]3(C)CC[C@@H]4[C@@H](C)CC[C@@H]([C@H]1C)[C@@]24OO3`, the “activity change, negative = inhibition” value is 12.3% (inactive). Still for that read-out and setting: with `CC1CC(C)CN(c2oc(-c3ccc(OCc4ccc(Cl)cc4)cc3)nc2C#N)C1` (stereo unspecified) the figure was 13.6% (inactive); with `COc1ccc(-c2c(C)c3ccc(O)c(CN4CCN(C)CC4)c3oc2=O)cc1OC`, -15.2% (inactive); with `O=C(NCc1ccccc1)c1cc(-c2cccc(Cl)c2)on1`, 4.6% (inactive). In the case of `CN(C)c1ccc(/C=C/c2c3ccccc3nc3ccccc23)cc1`, the “activity change, negative = inhibition” value is -17% (inactive).
